One may read the Inhibition as the share of the control response that was lost under treatment. A low value points to a response near the control.

One assay relates to Plasmodium falciparum. Description: GSK_TCMDC: Inhibition of Plasmodium falciparum 3D7 in whole red blood cells, using parasite LDH activity as an index of growth. Test compounds present at 2uM. The assay is classed as functional.
With `COc1ccc(NCc2cccc(-c3cccc(CNCCc4ccccc4)c3)c2)cc1.O=C(O)C(F)(F)F`, the Inhibition amounted to 96%.
For the molecule `O=C(NCC1CCN(Cc2cccc(C(F)(F)F)c2)C1)c1cc(-c2cccc(F)c2)cs1.O=C(O)C(F)(F)F` (configuration not stated), the Inhibition is on record as 87%.
On to `Cc1cc2ncn(-c3ccnc(N4CCN(CCCN5CCCC5)CC4)n3)c2cc1C.O=C(O)C(F)(F)F`, for which the Inhibition is 100%.
In turn, `O=C(Nc1ccc(N2CCCN(Cc3cccc(F)c3)CC2)cc1)c1cccs1.O=C(O)C(F)(F)F` came in with an Inhibition of 96%.
`O=C(NC1CCN(CCN2CCC(c3cn(CCO)c4ccccc34)CC2)CC1)c1ccc(-c2ccc(C(F)(F)F)cc2)cc1` yielded an Inhibition of 98%.
The same measure, in the same setting: in the case of `CCCCCC(=O)N1CCOC(CCN2CCC(c3ccccc3)CC2)(c2ccc(Cl)c(Cl)c2)C1` (configuration not stated) it was 89%.
Molecule `COc1ccccc1C1CCN(C2CCC(NC(=O)/C=C/c3cccc(C(F)(F)F)c3)CC2)CC1` (configuration not stated) registered an Inhibition of 99%.
The molecule `O=C(/C=C/c1ccc(Cl)c(Cl)c1)NCCCCCN1CCC(NC(=O)Nc2cc(Cl)nc(Cl)c2)CC1` yielded an Inhibition of 100%.
With `CN(CCN)Cc1ccc(-c2ccc(-c3nc4cc(F)ccc4[nH]3)s2)cc1.O=C(O)C(F)(F)F`, the Inhibition is 96%.
On the same count and under the same terms, for `CC1CN(Cc2ccccc2)CCN1c1ccc(NC(=O)c2ccc(F)cc2)cc1.O=C(O)C(F)(F)F` (configuration not stated) the value was 87%; for `O=C(O)C(F)(F)F.O=C1CCCN1CCCNCc1ccc(-c2ccc(-c3nc4cc(F)ccc4[nH]3)s2)cc1`, 100%.
On the same count and under the same terms, for `O=C(Nc1ccc2c(c1)CCN(C1CCC1)CC2)c1cn(-c2ccccc2)nc1-c1ccccc1.O=C(O)C(F)(F)F` the value was 100%; for `Cc1cc2ccccc2c(CON2C(=N)N=C(N)NC2(C)C)c1C.Cl`, 93%; for `Cc1cc(C(=O)CN2C(=O)NC(C)(c3ccc4ccccc4c3)C2=O)c(C)n1Cc1ccco1` (configuration not stated), 97%.
Molecule `c1cc(-c2nc3ccccc3[nH]2)nc(-c2nc3ccccc3[nH]2)c1` gave an Inhibition of 87%.
Molecule `CCn1c(Sc2ccc([N+](=O)[O-])c(C#N)c2)nnc1-c1cccc(Cl)c1` gave an Inhibition of 89%.
Regarding `Cl.O=c1nc(NCCCNCc2cc3c(Cl)cc(Cl)cc3[nH]2)[nH]c2ccccc12`, the Inhibition is reported as 91%.
The same measure, in the same setting: for `COc1ccc(CCn2c(C3CCCCC3)nc3oc4ccccc4c(=O)c3c2=O)cc1` the value was 91%; for `Cc1cc(N2CCCC2)nc(Nc2ccc(NC(=O)COc3ccccc3)cc2)n1`, 100%; for `CC(=O)Nc1ncc(C(=O)Nc2cccc(-c3cccc(-c4nc5ccccc5[nH]4)c3)c2)s1`, 92%.
Turning to `CCOC(=O)C1CCN(CCOc2cc(NC(=O)/C=C/c3ccccc3Cl)ccc2Br)CC1.O=C(O)C(=O)O`, the Inhibition was 87%.
Consider `CSc1c(CNCCCNc2cc(=O)c3ccccc3[nH]2)[nH]c2ccccc12`, for which the Inhibition was determined as 87%.
Same read-out and setting: for `NC(=O)C1CCN(Cc2ccc(-c3ccc(-c4nc5cc(F)ccc5[nH]4)cc3)cc2)CC1.O=C(O)C(F)(F)F` the value was 100%; for `COc1cc(NC2=NS(=O)(=O)c3cc(Cl)ccc3N2C)cc(OC)c1OC.O=C(O)C(F)(F)F`, 100%.
Same read-out and setting: for `Cc1ccccc1C1CCN(C2CCC(NC(=O)/C=C/c3cc(F)ccc3C(F)(F)F)CC2)CC1` (configuration not stated) the value was 98%.
As to `CS(=O)(=O)CCNCc1cccc(-c2cc3c(Nc4ccc5c(cnn5Cc5ccccc5)c4)ncnc3s2)c1.O=C(O)C(F)(F)F`, the Inhibition came out at 100%.
In turn, `Cc1[nH]c2ccc(O)cc2c1C1CCN(CCCCCNC(=O)/C=C/c2ccc(Cl)c(Cl)c2)CC1` displayed an Inhibition of 100%.

Another assay deals with Plasmodium falciparum. Put plainly: GSK_TCMDC: Inhibition of Plasmodium falciparum Dd2 in whole red blood cells, using parasite LDH activity as an index of growth. Test compounds present at 2uM. The assay is classed as functional.
Turning to `CC(C)N(C(=O)CSc1nc2cc(Cl)ccc2c(=O)n1Cc1ccccc1)C(C)C`, the Inhibition stood at 97%.
Consider `NC1CCN(c2nc(NCCCc3ccc(O)cc3)nc(NCc3ccccc3-c3ccc(C(F)(F)F)cc3)n2)CC1.O=C(O)C(F)(F)F`, for which the Inhibition came out at 88%.
On the same count and under the same terms, for `Cc1cc(N(C)CCN(C)C)nc(Nc2ccc(Br)cc2)n1` the value was 23%; for `Fc1ccc2[nH]c(-c3cccc(-c4ccc(CNCc5ccccc5)cc4)c3)nc2c1.O=C(O)C(F)(F)F`, 89%; for `CN(C)C(C)(C)CN(Cc1ccc(-c2ccc(C(F)(F)F)cc2)cc1)C(=O)Cn1c(CCc2cccc(F)c2F)nc(=O)c2ccccc21.O=C(O)C(O)C(O)C(=O)O`, 67%.
Molecule `O=C(O)C(F)(F)F.OCCN1CCN(Cc2ccc(-c3cccc(-c4nc5cc(F)ccc5[nH]4)c3)cc2)CC1` gave an Inhibition of 61%.
Molecule `O=C(Nc1ccc(F)cc1)NC1CCN(c2ccnc3cc(Cl)ccc23)C1.O=C(O)C(F)(F)F` (configuration not stated) displayed an Inhibition of 67%.
`COc1ccc(CCN(C)CCCN2CCC(NC(=O)c3cccc4c(=O)c5ccccc5sc34)CC2)cc1OC.O=C(O)C(=O)O` had an Inhibition of 79%.
As for `Cc1nc2nc(N)nc(N)c2c(C)c1Cc1ccccc1.Cl`, the Inhibition is 0%.
As to `COc1cc(OC)c2c(C)cc(NCCCn3ccnc3)nc2c1`, the Inhibition came out at 22%.
The same measure, in the same setting: for `O=C(Nc1cccc(-c2csc(-c3nc4ccccc4[nH]3)c2)c1)c1cc(=O)c2ccccc2[nH]1` the value was 39%; for `CCCN(CC1CC1)c1nc(C)nc2c(-c3ccccc3)cc(C)cc12`, 78%; for `O=C(Nc1cccc(CN2CCCN(CCc3ccccc3)CC2)c1)c1cc2ccccc2s1.O=C(O)C(F)(F)F`, 39%.
With `COc1ccc(NCc2cccc(-c3cccc(CNCCc4ccccc4)c3)c2)cc1.O=C(O)C(F)(F)F`, the Inhibition amounted to 14%.
The same measure, in the same setting: for `O=C(NCC1CCN(Cc2cccc(C(F)(F)F)c2)C1)c1cc(-c2cccc(F)c2)cs1.O=C(O)C(F)(F)F` (configuration not stated) the value was 5%; for `Cc1cc2ncn(-c3ccnc(N4CCN(CCCN5CCCC5)CC4)n3)c2cc1C.O=C(O)C(F)(F)F`, 49%; for `O=C(Nc1ccc(N2CCCN(Cc3cccc(F)c3)CC2)cc1)c1cccs1.O=C(O)C(F)(F)F`, 96%.
Turning to `O=C(NC1CCN(CCN2CCC(c3cn(CCO)c4ccccc34)CC2)CC1)c1ccc(-c2ccc(C(F)(F)F)cc2)cc1`, the Inhibition amounted to 54%.
`CCCCCC(=O)N1CCOC(CCN2CCC(c3ccccc3)CC2)(c2ccc(Cl)c(Cl)c2)C1` (configuration not stated) showed an Inhibition of 51%.
The same measure, in the same setting: for `COc1ccccc1C1CCN(C2CCC(NC(=O)/C=C/c3cccc(C(F)(F)F)c3)CC2)CC1` (configuration not stated) the value was 34%; for `O=C(/C=C/c1ccc(Cl)c(Cl)c1)NCCCCCN1CCC(NC(=O)Nc2cc(Cl)nc(Cl)c2)CC1`, 2%; for `CN(CCN)Cc1ccc(-c2ccc(-c3nc4cc(F)ccc4[nH]3)s2)cc1.O=C(O)C(F)(F)F`, 81%.
As to `CC1CN(Cc2ccccc2)CCN1c1ccc(NC(=O)c2ccc(F)cc2)cc1.O=C(O)C(F)(F)F` (configuration not stated), the Inhibition was 89%.
In turn, `O=C(O)C(F)(F)F.O=C1CCCN1CCCNCc1ccc(-c2ccc(-c3nc4cc(F)ccc4[nH]3)s2)cc1` registered an Inhibition of 91%.
For the molecule `O=C(Nc1ccc2c(c1)CCN(C1CCC1)CC2)c1cn(-c2ccccc2)nc1-c1ccccc1.O=C(O)C(F)(F)F`, the Inhibition is 10%.
On the same count and under the same terms, for `Cc1cc2ccccc2c(CON2C(=N)N=C(N)NC2(C)C)c1C.Cl` the value was 31%; for `Cc1cc(C(=O)CN2C(=O)NC(C)(c3ccc4ccccc4c3)C2=O)c(C)n1Cc1ccco1` (configuration not stated), 71%.
On to `c1cc(-c2nc3ccccc3[nH]2)nc(-c2nc3ccccc3[nH]2)c1`, for which the Inhibition turned out to be 24%.
Turning to `CCn1c(Sc2ccc([N+](=O)[O-])c(C#N)c2)nnc1-c1cccc(Cl)c1`, the Inhibition is given as 22%.
In the case of `Cl.O=c1nc(NCCCNCc2cc3c(Cl)cc(Cl)cc3[nH]2)[nH]c2ccccc12`, the Inhibition is on record as 4%.
The molecule `COc1ccc(CCn2c(C3CCCCC3)nc3oc4ccccc4c(=O)c3c2=O)cc1` displayed an Inhibition of 66%.
For the molecule `Cc1cc(N2CCCC2)nc(Nc2ccc(NC(=O)COc3ccccc3)cc2)n1`, the Inhibition stood at 86%.
The molecule `CC(=O)Nc1ncc(C(=O)Nc2cccc(-c3cccc(-c4nc5ccccc5[nH]4)c3)c2)s1` displayed an Inhibition of 38%.
`CCOC(=O)C1CCN(CCOc2cc(NC(=O)/C=C/c3ccccc3Cl)ccc2Br)CC1.O=C(O)C(=O)O` yielded an Inhibition of 29%.
`CSc1c(CNCCCNc2cc(=O)c3ccccc3[nH]2)[nH]c2ccccc12`: the Inhibition is recorded as 21%.
`NC(=O)C1CCN(Cc2ccc(-c3ccc(-c4nc5cc(F)ccc5[nH]4)cc3)cc2)CC1.O=C(O)C(F)(F)F` displayed an Inhibition of 100%.
Same read-out and setting: for `COc1cc(NC2=NS(=O)(=O)c3cc(Cl)ccc3N2C)cc(OC)c1OC.O=C(O)C(F)(F)F` the value was 100%.
Regarding `Cc1ccccc1C1CCN(C2CCC(NC(=O)/C=C/c3cc(F)ccc3C(F)(F)F)CC2)CC1` (configuration not stated), the Inhibition is on record as 25%.
`CS(=O)(=O)CCNCc1cccc(-c2cc3c(Nc4ccc5c(cnn5Cc5ccccc5)c4)ncnc3s2)c1.O=C(O)C(F)(F)F` returned an Inhibition of 100%.
`Cc1[nH]c2ccc(O)cc2c1C1CCN(CCCCCNC(=O)/C=C/c2ccc(Cl)c(Cl)c2)CC1` displayed an Inhibition of 1%.

The record behind these values is ChEMBL document CHEMBL1157539, “Thousands of chemical starting points for antimalarial lead identification” (Nature, 2010).
